From PubChem BioAssay (NCATS)
“And” between values parts separate entries of the source, which are not always exact repeats. Equal values may be shown once. Records with an inconclusive call do not appear. Where a call stands in place of a potency, no number is given. Where a structure was tested more than once in an assay, its records may differ in their call. The source made the active and inactive calls. Unless noted, the call rests on the fitted dose curve; in most records, active means well fitted curve in the direction sought with a large enough effect; inconclusive means small, poorly fitted or top-dose-only effect, or another doubt; inactive means no such curve, though single readings can be large; an effect the other way counts as inactive or inconclusive.

Columns and labels:
[1] = biological target: Cytochrome P450 1A2 (Homo sapiens) (UniProt P05177); assay: p450-cyp1a2 (AID 410; calls by dose curve; further: potency means the concentration at half of the fitted maximal effect)
Sequence of Cytochrome P450 1A2 (Homo sapiens) (P05177 whole entry, looked up): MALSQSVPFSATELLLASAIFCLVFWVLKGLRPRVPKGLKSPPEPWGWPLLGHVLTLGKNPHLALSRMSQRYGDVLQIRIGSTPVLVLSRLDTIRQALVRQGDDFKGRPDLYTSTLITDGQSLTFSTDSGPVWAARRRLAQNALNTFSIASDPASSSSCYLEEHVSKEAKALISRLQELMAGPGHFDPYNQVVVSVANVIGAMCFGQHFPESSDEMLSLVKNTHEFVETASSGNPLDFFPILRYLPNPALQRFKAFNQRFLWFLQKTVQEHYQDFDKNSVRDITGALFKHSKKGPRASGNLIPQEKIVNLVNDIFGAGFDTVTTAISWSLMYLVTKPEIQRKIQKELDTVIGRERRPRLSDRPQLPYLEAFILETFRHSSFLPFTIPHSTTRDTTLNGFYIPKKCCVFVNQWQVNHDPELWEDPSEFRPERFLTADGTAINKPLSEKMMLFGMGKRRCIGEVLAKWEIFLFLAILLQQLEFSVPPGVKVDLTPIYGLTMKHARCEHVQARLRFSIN
How it was run: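 Read-out is luminescence from luciferin produced by CYP1A2 demethylation of Luciferin-ME (100uM, at Km). Detection reagent stopped the 60 min NADPH-dependent reaction; signals were normalized to 57 uM furafylline.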

[2] = NFAT Signaling Pathway (AID 444; active means well fitted curve in either direction with a large enough effect, not every such curve was filed as active;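 further: carbachol stimulus at about its EC50 of 1 µM final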); conditions: Jurkat NFAT-bla M1, carbachol, beta-lactamase ratio, 5 h; at 17.2 µM (top of the series) unless noted
How it was run: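 Read-out: CCF4 FRET ratio (460 nm/530 nm) after 1 h RT dye loading, used for %activity and AC50 from titration series. Cells: Jurkat NFAT-β-lactamase/M1 line, treated with compound plus 1 uM carbachol for 5 h, 37 °C.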

[3] = biological target: Glucocorticoid receptor (Homo sapiens) (UniProt P04150); assay: GR-EFC Redistribution (AID 451; calls by dose curve; further: potency means the concentration at half of the fitted maximal effect); conditions: CHO-K1 GR-EFC translocation, beta-gal luminescence, 2 h
Sequence of Glucocorticoid receptor (Homo sapiens) (P04150 whole entry, looked up, the tested form may be a part): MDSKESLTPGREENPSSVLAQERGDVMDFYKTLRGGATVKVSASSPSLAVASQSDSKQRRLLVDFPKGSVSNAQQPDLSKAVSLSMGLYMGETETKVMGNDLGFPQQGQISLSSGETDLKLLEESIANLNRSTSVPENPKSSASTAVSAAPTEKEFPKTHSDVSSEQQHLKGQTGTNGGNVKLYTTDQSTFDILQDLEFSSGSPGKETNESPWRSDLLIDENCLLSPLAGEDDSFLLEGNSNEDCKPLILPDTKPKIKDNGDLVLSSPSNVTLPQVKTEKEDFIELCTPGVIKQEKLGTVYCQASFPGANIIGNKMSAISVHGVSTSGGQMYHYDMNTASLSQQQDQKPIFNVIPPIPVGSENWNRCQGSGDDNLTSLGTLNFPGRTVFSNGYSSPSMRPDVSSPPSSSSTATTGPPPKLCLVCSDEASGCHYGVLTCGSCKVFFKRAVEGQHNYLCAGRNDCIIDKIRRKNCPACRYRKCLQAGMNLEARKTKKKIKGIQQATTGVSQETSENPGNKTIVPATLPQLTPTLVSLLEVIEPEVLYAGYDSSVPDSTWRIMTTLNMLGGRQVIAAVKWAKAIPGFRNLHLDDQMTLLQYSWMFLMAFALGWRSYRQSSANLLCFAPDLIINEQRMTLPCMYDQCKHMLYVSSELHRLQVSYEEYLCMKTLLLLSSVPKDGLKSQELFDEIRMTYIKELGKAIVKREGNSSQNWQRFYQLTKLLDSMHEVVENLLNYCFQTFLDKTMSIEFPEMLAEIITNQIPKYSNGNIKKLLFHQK
How it was run: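 Translocation of GR-ED fusion to nuclear EA restores b-gal, read by luminescence after 1 h room-temperature detection. Engineered CHO-K1 biosensor cells, 1,000/well, exposed 2 h at 37 C to titrations up to 46 uM final.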

[4] = biological target: Cytochrome P450 2C19 (Homo sapiens) (UniProt P33261); assay: qHTS Assay for Inhibitors and Substrates of Cytochrome P450 2C19 (AID 899); further: nearly all actives have a fitted effect of over 60% in size; further: potency means the concentration at half of the fitted maximal effect
Sequence of Cytochrome P450 2C19 (Homo sapiens) (P33261 whole entry, looked up): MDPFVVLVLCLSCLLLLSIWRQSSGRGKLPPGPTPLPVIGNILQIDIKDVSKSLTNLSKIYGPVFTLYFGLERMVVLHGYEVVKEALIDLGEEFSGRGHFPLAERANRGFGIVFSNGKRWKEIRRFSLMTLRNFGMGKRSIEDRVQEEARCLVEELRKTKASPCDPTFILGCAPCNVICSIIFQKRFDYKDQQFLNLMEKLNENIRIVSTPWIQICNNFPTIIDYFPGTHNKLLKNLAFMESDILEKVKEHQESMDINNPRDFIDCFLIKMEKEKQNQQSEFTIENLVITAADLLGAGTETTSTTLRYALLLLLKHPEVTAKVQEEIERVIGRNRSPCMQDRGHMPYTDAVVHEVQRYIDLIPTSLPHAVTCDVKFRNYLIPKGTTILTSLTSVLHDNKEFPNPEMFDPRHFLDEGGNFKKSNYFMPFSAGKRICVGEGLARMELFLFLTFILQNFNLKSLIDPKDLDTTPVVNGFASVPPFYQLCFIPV
How it was run: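 Reactions contain 5nM enzyme, 10uM Luciferin-H EGE (KM) and 50mM KPO4; compound preincubates 10 min at 37C, NADPH regeneration starts turnover for 60 min. Luminescence after detection reagent gives activity.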

[5] = S16 Schwann cell PMP22 intronic element firefly luciferase assay (AID 624032); further: nearly all actives have a fitted effect of over 30% in size
How it was run: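 Luciferase reporter of PMP22 intronic-element expression in stably transfected S16 rat Schwann cells, read by ONE-Glo luminescence after 24 h compound exposure at 37 C. Activity scaled between DMSO (0%) and positive-control PTC124; concentration-effect curves quality-classified.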

[6] = S16 Schwann cell PMP22 intronic element beta-lactamase assay (AID 624044; calls by dose curve; further: nearly all actives have a fitted effect of over 15% in size)
How it was run: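 Beta-lactamase reporter under a PMP22 intronic regulatory element in stable S16 rat Schwann cells; 24 h compound exposure. 460 nm blue signal normalized between DMSO (0%) and potassium clavulanate, with 535 nm FRET tracking viability; curves classed by r2 and response.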

CP203 = assay: qHTS profiling for inhibitors of Plasmodium falciparum proliferation (AID 504749); further: nearly all actives have a fitted effect of over 60% in size; further: potency means the concentration at half of the fitted maximal effect; conditions: P. falciparum in erythrocytes, SYBR Green DNA, 72 h; series mostly up to 12.8 µM
How it was run: (§1)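 In a 72 h erythrocytic culture (37 C, humidified, 5% CO2) at 2.5% hematocrit and 0.3% starting parasitemia, compounds were tested; SYBR Green I in detergent lysis buffer stained parasite DNA overnight.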

7G8 = assay: as above; conditions: P. falciparum in erythrocytes, SYBR Green DNA, 72 h; series mostly up to 12.8 µM
How it was run: as §1

DIV14 = assay: as above; conditions: P. falciparum in erythrocytes, SYBR Green DNA, 72 h; series mostly up to 12.8 µM
How it was run: as §1

ICS = assay: as above; conditions: P. falciparum in erythrocytes, SYBR Green DNA, 72 h; series mostly up to 12.8 µM
How it was run: as §1

W2 = assay: as above; conditions: P. falciparum in erythrocytes, SYBR Green DNA, 72 h; series mostly up to 12.8 µM
How it was run: as §1

[7] = biological target: Cytochrome P450 3A4 (Homo sapiens) (UniProt P08684); assay: qHTS Assay for Activators of Cytochrome P450 3A4 (AID 885); further: nearly all actives have a fitted effect of over 65% in size; further: potency means the concentration at half of the fitted maximal effect
Sequence of Cytochrome P450 3A4 (Homo sapiens) (P08684 whole entry, looked up): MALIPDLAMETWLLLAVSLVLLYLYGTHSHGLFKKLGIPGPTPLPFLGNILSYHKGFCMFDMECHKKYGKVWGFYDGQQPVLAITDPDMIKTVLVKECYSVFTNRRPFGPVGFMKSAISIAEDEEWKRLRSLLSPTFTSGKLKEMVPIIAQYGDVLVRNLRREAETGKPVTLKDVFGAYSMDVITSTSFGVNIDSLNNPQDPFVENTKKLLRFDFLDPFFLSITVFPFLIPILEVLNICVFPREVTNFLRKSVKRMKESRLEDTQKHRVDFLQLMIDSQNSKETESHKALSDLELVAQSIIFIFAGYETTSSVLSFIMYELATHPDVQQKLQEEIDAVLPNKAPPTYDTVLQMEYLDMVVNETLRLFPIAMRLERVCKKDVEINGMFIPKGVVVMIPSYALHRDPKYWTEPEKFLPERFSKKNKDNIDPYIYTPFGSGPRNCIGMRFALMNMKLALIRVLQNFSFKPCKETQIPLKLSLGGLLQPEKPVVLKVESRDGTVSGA
How it was run: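 Activators are scored by enhanced luminescence from CYP3A4 conversion of luciferin-PPXE (25uM, equal to KM) to luciferin, after 60 min at RT with an NADPH-regenerating system.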

CP335 = assay: qHTS profiling for inhibitors of Plasmodium falciparum proliferation (AID 504749); further: nearly all actives have a fitted effect of over 60% in size; further: potency means the concentration at half of the fitted maximal effect; conditions: P. falciparum in erythrocytes, SYBR Green DNA, 72 h; series mostly up to 12.8 µM
How it was run: as §1

DFO2036 = assay: as above; conditions: P. falciparum in erythrocytes, SYBR Green DNA, 72 h; series mostly up to 12.8 µM
How it was run: as §1

TAB113 = assay: as above; conditions: P. falciparum in erythrocytes, SYBR Green DNA, 72 h; series mostly up to 12.8 µM
How it was run: as §1

CP215 = assay: as above; conditions: P. falciparum in erythrocytes, SYBR Green DNA, 72 h; series mostly up to 12.8 µM
How it was run: as §1

[8] = biological target: Cytochrome P450 3A4 (Homo sapiens) (UniProt P08684); assay: qHTS Assay for Inhibitors and Substrates of Cytochrome P450 3A4 (AID 884); further: nearly all actives have a fitted effect of over 50% in size
How it was run: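 Luminescent readout of luciferin produced by CYP3A4 (20 nM) dealkylation of Luciferin-PPXE, 25 uM (its KM). NADPH-driven reaction ran 60 min at RT after 10 min compound preincubation; data scaled to 57 uM ketoconazole as 100% inhibition.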

[9] = biological target: Cytochrome P450 2D6 (Homo sapiens) (UniProt P10635); assay: qHTS Assay for Inhibitors and Substrates of Cytochrome P450 2D6 (AID 891); further: nearly all actives have a fitted effect of over 60% in size; further: potency means the concentration at half of the fitted maximal effect;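 on activity change, negative = inhibition: luciferin methyl ether substrate demethylated by CYP2D6 with NADPH regeneration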
Sequence of Cytochrome P450 2D6 (Homo sapiens) (P10635 whole entry, looked up): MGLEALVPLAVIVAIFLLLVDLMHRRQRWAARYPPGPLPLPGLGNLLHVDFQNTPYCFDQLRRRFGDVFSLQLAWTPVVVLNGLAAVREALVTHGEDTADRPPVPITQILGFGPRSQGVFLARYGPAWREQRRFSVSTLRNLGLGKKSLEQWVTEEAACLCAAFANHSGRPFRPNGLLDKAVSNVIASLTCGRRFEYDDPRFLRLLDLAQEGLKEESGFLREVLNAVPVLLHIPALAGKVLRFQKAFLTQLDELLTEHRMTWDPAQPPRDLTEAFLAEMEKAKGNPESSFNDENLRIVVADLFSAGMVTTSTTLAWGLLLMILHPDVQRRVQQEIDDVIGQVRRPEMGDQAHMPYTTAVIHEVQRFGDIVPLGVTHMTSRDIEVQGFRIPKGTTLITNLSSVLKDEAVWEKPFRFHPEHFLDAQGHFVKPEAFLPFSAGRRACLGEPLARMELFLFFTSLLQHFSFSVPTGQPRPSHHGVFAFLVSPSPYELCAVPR
How it was run: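 Luminescent read-out of luciferin formed by 5 nM human CYP2D6 demethylating 30 uM Luciferin-ME EGE (Km level) over 60 min at room temperature after NADPH regeneration addition. Data normalized to full inhibition by 1.43 uM quinidine.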

## NC[C@@H]1O[C@H](O[C@@H]2[C@H](O[C@@H]3O[C@H](CO)[C@@H](COC[C@H]4O[C@@H](CN)[C@@H](O)[C@@H](O)[C@@H]4N)[C@@H]3O)[C@@H](O)[C@@H](N)C[C@H]2N)[C@@H](N)[C@H](O)[C@@H]1O
[1]
  Potency: inactive
[2]
  activity change, negative = inhibition: -1.32% (inactive)
[3]
  Potency: > 20.6 µM (inactive)

## O=C(O)[C@@H]1[C@@H]2C[C@H]3c4[nH]c5ccccc5c4CCN3C[C@@H]2CC[C@@H]1O
[1]
  Potency: 12.6 µM (active) and inactive
[2]
  activity change, negative = inhibition: -27% (inactive)
[3]
  Potency: > 20.6 µM (inactive) and > 46 µM (inactive)
[4]
  Potency: inactive
[5]
  Potency: inactive
[6]
  Potency: inactive
CP203
  Potency: inactive

## C[C@@H]1C[C@H](OC(=O)[C@@H](O)c2ccccc2)CC(C)(C)N1C
[1]
  Potency: inactive
[3]
  Potency: > 20.6 µM (inactive)

## CC1(C)O[C@H]2C[C@@H]3[C@H]4CCC5=CC(=O)CC[C@@]5(C)[C@]4(F)[C@@H](O)C[C@@]3(C)[C@@]2(C(=O)CCl)O1
[1]
  Potency: inactive
[2]
  activity change, negative = inhibition: 17.6% (inactive)
[5]
  Potency: inactive
[6]
  Potency: inactive
7G8
  Potency: 1.58 µM (active)
DIV14
  Potency: 5.1 µM (active)
ICS
  Potency: 0.891 µM (active)
W2
  Potency: 4.55 µM (active)

## OC[C@@H](O)CN1CCN(c2ccccc2)CC1
[1]
  Potency: inactive
[2]
  activity change, negative = inhibition: 3.85% (inactive)
[3]
  Potency: > 20.6 µM (inactive)

## C=Cc1c(C)c2cc3nc(cc4[nH]c(cc5nc(cc1[nH]2)C(C)=C5CCC(=O)O)c(CCC(=O)OC)c4C)[C@@]1(C)C3=CC=C(C(=O)OC)[C@H]1C(=O)OC (tested in a mixture with another compound)
[1]
  Potency: 3.98 µM (active)
[3]
  Potency: > 20.6 µM (inactive)
[7]
  Potency: inactive
[6]
  Potency: inactive
7G8
  Potency: 0.355 µM (active)
CP335
  Potency: 3.79 µM (active)
DFO2036
  Potency: 11.2 µM (active)
DIV14
  Potency: 8.49 µM (active)
ICS
  Potency: 0.501 µM (active)
TAB113
  Potency: 1.78 µM (active)
W2
  Potency: 1.69 µM (active)

## CO[C@]1(NC(=O)[C@H](C(=O)O)c2ccc(O)cc2)C(=O)N2C(C(=O)O)=C(CSc3nnnn3C)CO[C@H]21
[1]
  Potency: inactive
[2]
  activity change, negative = inhibition: 6.17% (inactive)
[3]
  Potency: > 20.6 µM (inactive)
[5]
  Potency: inactive
7G8
  Potency: inactive
CP203
  Potency: inactive
CP215
  Potency: inactive
CP335
  Potency: inactive
DFO2036
  Potency: inactive
DIV14
  Potency: inactive
ICS
  Potency: inactive
TAB113
  Potency: inactive
W2
  Potency: inactive

## CC(=O)CC(=O)[C@@]1(O)CC[C@@H]2[C@@H]3C=C(C)C4=CC(=O)CC[C@@H]4[C@H]3CC[C@]21C
[1]
  Potency: inactive
[2]
  activity change, negative = inhibition: -13.4% (inactive)
[3]
  Potency: > 20.6 µM (inactive)
[8]
  Potency: inactive
[7]
  Potency: 2.51 µM (active)
[4]
  Potency: 5.01 µM (active)

## C[C@@H](Cc1cccc(C(F)(F)F)c1)NCCOC(=O)c1ccccc1
[1]
  Potency: 0.794 µM (active)
[2]
  activity change, negative = inhibition: -24.1% (inactive)
[9]
  Potency: 0.0158 µM (active)

## Cc1nccn1C[C@@H]1CCc2c(c3ccccc3n2C)C1=O
[1]
  Potency: 3.98 µM (active)
[2]
  activity change, negative = inhibition: -26.8% (inactive)

## Cc1onc(-c2c(F)cccc2Cl)c1C(=O)N[C@H]1C(=O)N2[C@H]1SC(C)(C)[C@H]2C(=O)O
[1]
  Potency: inactive
[2]
  activity change, negative = inhibition: -12.5% (inactive)
[3]
  Potency: > 20.6 µM (inactive)

## Nc1ncnc2c1ncn2[C@@H]1O[C@H](COP(=O)(O)O)[C@@H](O)[C@@H]1O
[1]
  Potency: inactive
[2]
  activity change, negative = inhibition: -4.61% (inactive)
[3]
  Potency: > 20.6 µM (inactive)
[8]
  Potency: inactive
[9]
  Potency: inactive
[4]
  Potency: inactive

## CCN(CC)[C@@H](C)CN1c2ccccc2Sc2ccccc21
[1]
  Potency: 0.501 µM (active)
[3]
  Potency: > 20.6 µM (inactive)
[9]
  Potency: 0.158 µM (active)
[5]
  Potency: inactive
[6]
  Potency: inactive
CP215
  Potency: inactive
DFO2036
  Potency: inactive

## CC=C(/C(=C/C)c1ccc(O)cc1)c1ccc(O)cc1
[1]
  Potency: 15.8 µM (active)
[3]
  Potency: > 20.6 µM (inactive)
[7]
  Potency: inactive
[4]
  Potency: 3.16 µM (active)
[5]
  Potency: inactive
[6]
  Potency: inactive
7G8
  Potency: inactive
CP203
  Potency: inactive
CP215
  Potency: inactive
CP335
  Potency: inactive
DIV14
  Potency: inactive
ICS
  Potency: inactive
TAB113
  Potency: inactive
W2
  Potency: inactive

## Nc1c(O)cccc1C(=O)C[C@@H](N)C(=O)O
[1]
  Potency: inactive
[2]
  activity change, negative = inhibition: -7.19% (inactive)
[3]
  Potency: > 20.6 µM (inactive)

## O[C@@](CCN1CCCCC1)(c1ccccc1)[C@@H]1C[C@H]2C=C[C@@H]1C2
[1]
  Potency: inactive
[3]
  Potency: > 20.6 µM (inactive)
[9]
  Potency: 2 µM (active)

## C=C(C)[C@H]1CC[C@]2(C(=O)O)CC[C@]3(C)[C@@H](CC[C@H]4[C@@]5(C)CC[C@@H](O)C(C)(C)[C@@H]5CC[C@@]43C)[C@H]12
[1]
  Potency: inactive
[2]
  activity change, negative = inhibition: -3.55% (inactive)
[3]
  Potency: > 20.6 µM (inactive)

## C1CCC(C(C[C@@H]2CCCCN2)C2CCCCC2)CC1
[1]
  Potency: 6.31 µM (active)
[3]
  Potency: > 20.6 µM (inactive)
[9]
  Potency: 0.501 µM (active)

## C[C@H]1CC[C@@H]2[C@@H](C)[C@H]3[C@H](C[C@H]4[C@@H]5CC=C6C[C@@H](O[C@]7(O[C@H]8O[C@@H](C)[C@@H](O)[C@@H](O)[C@@H]8O)C[C@@H](O[C@@H]8O[C@H](CO)[C@@H](O)[C@H](O)[C@@H]8O)[C@@H](O)[C@H](CO)O7)CC[C@]6(C)[C@H]5CC[C@@]34C)N2C1
[1]
  Potency: inactive
[3]
  Potency: > 20.6 µM (inactive)
[8]
  Potency: inactive
[9]
  Potency: inactive
[4]
  Potency: inactive

## CO[C@]1(NC(=O)C2SC(=C(C(N)=O)C(=O)O)S2)C(=O)N2C(C(=O)O)=C(CSc3nnnn3C)CS[C@H]21 (some centres undefined)
[1]
  Potency: inactive
[2]
  activity change, negative = inhibition: 13.4% (inactive)
[3]
  Potency: > 20.6 µM (inactive)
[5]
  Potency: inactive
[6]
  Potency: inactive
7G8
  Potency: inactive
CP203
  Potency: inactive
CP215
  Potency: inactive
DIV14
  Potency: inactive
ICS
  Potency: inactive
TAB113
  Potency: inactive
W2
  Potency: inactive

## O=C(OC[C@@H](O)CO)c1ccccc1Nc1ccnc2cc(Cl)ccc12
[1]
  Potency: 5.01 µM (active)
7G8
  Potency: 3.98 µM (active)
CP203
  Potency: inactive
CP215
  Potency: inactive
CP335
  Potency: inactive
DFO2036
  Potency: inactive
TAB113
  Potency: inactive
